Compound activity as filed in PubChem BioAssay.
NCOA1 inh – SRC1 coactivator transcriptional activity inhibitors, primary screen, cell-based, luminescence | 360,000 tested, 0.12% active | inhibition, % at 3.6 µM | HEK293 GAL4-SRC1 luciferase reporter | AID 588354, 2011 | Nuclear receptor coactivator 1 (Homo sapiens), Q15788;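 active = inhibition above the campaign mean plus 3 SD, with each screening campaign given its own cutoff, cut at about 60% in these data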;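 note: 0% = DMSO treated cells and 100% = gossypol at 36 µM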
Gli-Sufu block – Gli-Sufu pathway antagonists, primary screen, luciferase luminescence, Sufu-KO-LIGHT cells, uHTS; Sufu-KO-LIGHT fibroblasts, Gli luciferase reporter luminescence; inhibition, % at 5 µM; 340,000 tested, 0.74% active; AID 588413, 2011;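 active = inhibition above about 55%, limit read from the data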;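 note: 0% = DMSO-treated cells and 100% = wells with medium but no cells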
SRC3 inh – SRC3 coactivator transcriptional activity inhibitors, primary screen, cell-based, luminescence; Nuclear receptor coactivator 3 (Homo sapiens), Q9Y6Q9; HEK293 GAL4-SRC3 luciferase reporter; 360,000 tested, 0.17% active; inhibition, % at 3.6 µM;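 active = inhibition above a per-campaign cutoff, the mean of all compounds plus 3 SD, cut at about 60% in these data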;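 note: 0% = DMSO-treated cells and 100% = gossypol-treated cells at 36 µM; higher means less SRC3-driven luciferase light from the GAL4 reporter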
SRC2 inh – inhibition of GAL4-SRC2 driven luciferase reporter, primary screen, SRC2 inhibitor project, cell-based, luminescence; Nuclear receptor coactivator 2 (Homo sapiens), Q15596; HEK293 GAL4-SRC2 luciferase reporter; inhibition, % at 9 µM; 370,000 tested, 0.17% active; AID 651957, 2012;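 active = inhibition above the mean inhibition of all tested compounds plus 3 SD, set per campaign, cut at about 52% in these data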;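 note: 0% = DMSO treated cells and 100% = cells given Gossypol at 36 µM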
LRH-1 inv ag – LRH-1 (NR5A2) inverse agonists, primary screen, cell-based, luminescence, HEK293T, StAR-luciferase reporter; Nuclear receptor subfamily 5 group A member 2 (Homo sapiens), O00482; LRH-1 transfected, 24 h; inhibition, % at 3.6 µM; 360,000 tested, 0.13% active;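 active = inhibition above the mean inhibition of all tested compounds plus 3 SD, cut at about 73% in these data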;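 note: 0% = DMSO wells and 100% = reporter-only cells lacking LRH-1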
NR2F2 inh – NR2F2 transcriptional activity inhibitors, primary screen, cell-based, luciferase reporter, HEK293T, luminescence; AID 686940, 2013; 370,000 tested, 0.7% active; inhibition, % at 8.6 µM; COUP transcription factor 2 (Homo sapiens), P24468; HEK293T NGFI-A luciferase reporter;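 active = inhibition above a per-plate cutoff, mean inhibition of test wells between control levels plus 3 SD, cut at about 38% in these data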;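 note: cells cotransfected with COUP-TFII expression vector driving the NGFI-A reporter; 0% = median of COUP-TF2 test wells and 100% = reporter-only cells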
Target sequence (P24468 whole entry, looked up): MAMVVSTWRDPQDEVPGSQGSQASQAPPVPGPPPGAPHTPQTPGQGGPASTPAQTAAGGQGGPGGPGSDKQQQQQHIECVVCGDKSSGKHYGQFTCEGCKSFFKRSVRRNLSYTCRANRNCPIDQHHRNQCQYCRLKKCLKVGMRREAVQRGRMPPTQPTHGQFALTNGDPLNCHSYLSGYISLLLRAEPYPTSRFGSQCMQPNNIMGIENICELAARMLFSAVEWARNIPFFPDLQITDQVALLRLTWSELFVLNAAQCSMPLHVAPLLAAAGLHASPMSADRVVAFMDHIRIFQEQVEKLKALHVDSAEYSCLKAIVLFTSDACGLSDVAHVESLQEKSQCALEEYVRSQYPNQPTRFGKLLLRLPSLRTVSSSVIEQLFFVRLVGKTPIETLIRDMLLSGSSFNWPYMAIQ
Gal4-VP16 ctr – Gal4-VP16 luciferase reporter inhibitors, counter-screen for COUP-TFII antagonist project, cell-based, luminescence, HEK293; inhibition, % at 8.5 µM; shares compounds with NR2F2 inh; 2,500 tested, 25% active; in the data active = inhibition above about 13%
NR2F2 inh conf – NR2F2 transcriptional activity inhibitors, confirmation, cell-based, luciferase reporter, HEK293, triplicate. shares compounds with NR2F2 inh. HEK293 NGFI-A luciferase reporter, luminescence. inhibition, % at 8.5 µM. 2,500 tested, 45% active. AID 687008, 2013;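 active = mean inhibition over three repeats above a set limit taken from the earlier primary screen, cut at about 38% in these data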;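 note: 100% = cells given the luciferase reporter alone without the COUP-TF2 vector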
* = called active by the depositor; ! = not confirmed by another sample. In the library only some 1.2% were active in any assay of this set; here they are far more common.

For NS(=O)(=O)c1ccc(NC(=S)N2CCN(c3ccc(Cl)c(Cl)c3)CC2)cc1 the results were NCOA1 inh 1, Gli-Sufu block 59*, SRC3 inh 27, SRC2 inh -4, LRH-1 inv ag 14, NR2F2 inh 38*, Gal4-VP16 ctr 13* and NR2F2 inh conf 24.
For Cc1oc(-c2ccccc2F)nc1CS(=O)(=O)CC(=O)N1CCCCCC1 the results were NCOA1 inh -11, Gli-Sufu block 2, SRC3 inh -1, SRC2 inh -2, LRH-1 inv ag -15 and NR2F2 inh 9.
For CC(=O)c1ccc(OCC(=O)Nc2cccc(S(=O)(=O)N3CCCC3)c2)cc1 the results were NCOA1 inh 4, Gli-Sufu block 24, SRC3 inh 30, SRC2 inh 21, LRH-1 inv ag 10, NR2F2 inh 43*, Gal4-VP16 ctr -8 and NR2F2 inh conf 13.
Screening Cc1c(C(=O)NCc2ccc(Cl)c(Cl)c2)sc(=O)n1Cc1ccc(S(=O)(=O)N(C)C)cc1 returned NCOA1 inh 5, SRC3 inh 4, SRC2 inh -2, LRH-1 inv ag 12, NR2F2 inh 38*, Gal4-VP16 ctr 3 and NR2F2 inh conf 16.
`C[n+]1cc2c3c(ccc2c2ccc4cc5c(cc4c21)OCO5)OCO3` gave SRC2 inh 87*, NR2F2 inh 106*, Gal4-VP16 ctr 95* and NR2F2 inh conf 107*.
`COc1ccc(/C=N/Nc2nccnc2Cl)c(OC)c1` gave NCOA1 inh -133, Gli-Sufu block -47, SRC3 inh -66, SRC2 inh -52, LRH-1 inv ag -130 and NR2F2 inh -48.
For C=CS(=O)(=O)N(Cc1ccc(F)cc1)C(=C)C(=O)OC the results were SRC2 inh 34, NR2F2 inh 68*, Gal4-VP16 ctr 17* and NR2F2 inh conf 17.
`COc1ccc(OC)c(CC(=O)Nc2ccc3c(c2)c(=O)n(C)n3Cc2cccc(C(F)(F)F)c2)c1` gave NCOA1 inh 2, SRC3 inh 2, SRC2 inh 58*, LRH-1 inv ag -7, NR2F2 inh 83*, Gal4-VP16 ctr -9 and NR2F2 inh conf 5.
`CCN1/C(=C/c2ccc3cccc(C)c3[n+]2CC)Sc2ccccc21` gave NCOA1 inh 42, Gli-Sufu block 88*, SRC3 inh 53, SRC2 inh -6, LRH-1 inv ag 69, NR2F2 inh 74*, Gal4-VP16 ctr 19* and NR2F2 inh conf 66*.
For CN(CCCC(=O)Nc1ccncc1)S(=O)(=O)c1ccc(Cl)cc1 the results were NCOA1 inh 13, Gli-Sufu block 36, SRC3 inh 9, SRC2 inh 8, LRH-1 inv ag 1, NR2F2 inh 52*, Gal4-VP16 ctr 4 and NR2F2 inh conf 30.
For O=C(Nc1cccc([N+](=O)[O-])c1)c1cc2ccccc2cc1O the results were NCOA1 inh -32, Gli-Sufu block 0, SRC3 inh -8, SRC2 inh -4, LRH-1 inv ag -37, NR2F2 inh 63*, Gal4-VP16 ctr -135 and NR2F2 inh conf 2.
`CCCC[C@H]1C2CC(OC(=O)Nc3ccccc3C(F)(F)F)C(C2)[C@H]2CCCCN21` (stereo partly drawn) gave SRC2 inh 20 and NR2F2 inh -4.
